This passage reports growth results from PubChem BioAssay (NCI).

Molecules are shown by their SMILES. Where “and” joins values, the source holds several entries; their conditions need not be identical. Equal values may be shown once. Compounds without any hit were thinned out: in the full panel of roughly 83,000, 20% have a hit.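 Method: cells in 96-well plates; compound added at one concentration; 48 h incubation; percent growth measured; values under 10 scored active.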 Calls of active or inactive are those of the source.

Some test systems named below: SR leukemia; RPMI-8226 leukemia; OVCAR-8 ovarian; OVCAR-5 ovarian; OVCAR-4 ovarian; IGROV1 ovarian; HS 578T breast; NCI/ADR-RES ovarian; T-47D breast; BT-549 breast; MDA-MB-435 melanoma; SW-620 colon; MCF7 breast; HCT-116 colon; SK-OV-3 ovarian; OVCAR-3 ovarian; HCC-2998 colon; KM12 colon.
Common to all, as to assay: NCI-60 one-dose screen, 48 h (100 = growth as untreated, 0 = no growth, -100 = all killed)
What all share (conditions): 10 µM unless noted

As for `Oc1ccc(Cc2ccccc2Cl)c(O)c1`, the growth in the test with SR leukemia is 95.7% (inactive); in the test with RPMI-8226 leukemia, 87.5% (inactive); in the test on OVCAR-8 ovarian, 104% (inactive); with OVCAR-5 ovarian, 97.3% (inactive); in the test with OVCAR-4 ovarian it was 93.6% (inactive); with IGROV1 ovarian it was 94.7% (inactive). Moreover, the growth in the test with HS 578T breast was 94.4% (inactive); with NCI/ADR-RES ovarian it was 91.5% (inactive); in the test on T-47D breast it was 83.9% (inactive); in the test with BT-549 breast, 99.2% (inactive); in the test on MDA-MB-435 melanoma it was 107% (inactive); in the test on SW-620 colon, 97.1% (inactive). For the same compound, the values for the growth in the test with MCF7 breast and with HCT-116 colon were 119% (inactive) and 96.6% (inactive), respectively.
`O=C(Cc1ccccc1)c1ccc(O)c(Cl)c1`: the growth with SR leukemia was 10.2% (inactive); with RPMI-8226 leukemia it was -6.77% (active); in the test with OVCAR-8 ovarian, 43.4% (inactive); in the test with OVCAR-5 ovarian, 65.6% (inactive); in the test with OVCAR-4 ovarian, 63.5% (inactive); in the test on SK-OV-3 ovarian it was 101% (inactive). The growth is 60.4% (inactive) in the test on IGROV1 ovarian; 12.4% (inactive) with OVCAR-3 ovarian; 37.4% (inactive) in the test with HS 578T breast; 28.5% (inactive) in the test on NCI/ADR-RES ovarian; 43.9% (inactive) with T-47D breast; 45.3% (inactive) in the test with BT-549 breast. Also, the growth in the test on MDA-MB-435 melanoma was 41.3% (inactive); in the test with SW-620 colon it was 22.1% (inactive); in the test with MCF7 breast it was 20.4% (inactive); in the test on HCT-116 colon it was 27% (inactive); in the test with HCC-2998 colon, 43.4% (inactive); in the test on KM12 colon, 51.4% (inactive).
`Cc1ccc(=O)[nH]n1`: the growth in the test with SR leukemia is 98.9% (inactive) and 93% (inactive); in the test with OVCAR-8 ovarian, 100% (inactive) and 102% (inactive); with OVCAR-5 ovarian, 115% (inactive) and 98.4% (inactive); with OVCAR-4 ovarian, 112% (inactive) and 122% (inactive); with SK-OV-3 ovarian it was 111% (inactive) and 112% (inactive); in the test with IGROV1 ovarian it was 106% (inactive). The growth was 106% (inactive) and 107% (inactive) with OVCAR-3 ovarian; 105% (inactive) and 93.7% (inactive) with HS 578T breast; 103% (inactive) with NCI/ADR-RES ovarian; 109% (inactive) and 95.4% (inactive) with T-47D breast; 112% (inactive) and 113% (inactive) in the test on BT-549 breast; 113% (inactive) in the test on MDA-MB-435 melanoma. The growth is 102% (inactive) and 103% (inactive) in the test with SW-620 colon; 101% (inactive) and 96.2% (inactive) in the test with MCF7 breast; 107% (inactive) in the test on HCT-116 colon; 103% (inactive) and 101% (inactive) with KM12 colon.
With `CC1CCC2(OC1)OC1CC3C4CC=C5CC(O)CCC5(C)C4CCC3(C)C1C2C` (stereo unspecified), the growth in the test on SR leukemia is 29.7% (inactive); with OVCAR-8 ovarian it was 102% (inactive); in the test on OVCAR-5 ovarian it was 114% (inactive); in the test with OVCAR-4 ovarian, 95.7% (inactive); in the test on SK-OV-3 ovarian, 114% (inactive); in the test with IGROV1 ovarian, 67.5% (inactive). Besides, the growth in the test on OVCAR-3 ovarian was 105% (inactive); with HS 578T breast, 86.8% (inactive); with NCI/ADR-RES ovarian, 114% (inactive); in the test on T-47D breast it was 106% (inactive); in the test on BT-549 breast, 130% (inactive); in the test on MDA-MB-435 melanoma, 116% (inactive). The growth in the test on SW-620 colon is 106% (inactive); in the test on MCF7 breast, 105% (inactive); with HCT-116 colon it was 92.2% (inactive); with HCC-2998 colon it was 112% (inactive); in the test on KM12 colon, 104% (inactive).
As for `NC(=O)NCCCC(N)C(=O)O` (stereo unspecified), the growth with SR leukemia is 84% (inactive); in the test on RPMI-8226 leukemia, 96.5% (inactive); in the test with OVCAR-8 ovarian, 98% (inactive); in the test with OVCAR-5 ovarian, 113% (inactive); in the test with OVCAR-4 ovarian it was 112% (inactive); with SK-OV-3 ovarian it was 100% (inactive). Also, the growth with IGROV1 ovarian was 91.5% (inactive); in the test on OVCAR-3 ovarian it was 106% (inactive); with NCI/ADR-RES ovarian it was 102% (inactive); in the test on T-47D breast, 88.4% (inactive); with BT-549 breast, 95.7% (inactive); in the test on MDA-MB-435 melanoma, 107% (inactive). In addition, the growth in the test on SW-620 colon was 107% (inactive); in the test on MCF7 breast, 101% (inactive); in the test on HCT-116 colon, 104% (inactive); with KM12 colon, 101% (inactive).
Regarding `O=C1c2c(O)ccc(O)c2C(=O)c2c(NCCNCCO)ccc(NCCNCCO)c21`, the growth in the test on SR leukemia is -12.7% (active); with RPMI-8226 leukemia, -21.8% (active) and -30.9% (active); with OVCAR-8 ovarian it was -41.6% (active); with OVCAR-5 ovarian it was -15.1% (active) and -78.6% (active); in the test with OVCAR-4 ovarian it was -39.7% (active); in the test on SK-OV-3 ovarian, -23.4% (active) and -35.4% (active). Moreover, the growth in the test on IGROV1 ovarian was -10.4% (active) and -56.7% (active); in the test on OVCAR-3 ovarian, -50.5% (active) and -31.7% (active); in the test with NCI/ADR-RES ovarian it was 39.1% (inactive) and -9.1% (active); with T-47D breast it was -24% (active) and -46.9% (active); in the test with BT-549 breast, -46.2% (active) and -85.9% (active); with MDA-MB-435 melanoma, -89.9% (active) and -94.9% (active). The growth in the test on SW-620 colon was -30.8% (active) and -81.8% (active); in the test with MCF7 breast it was -42% (active); in the test on HCT-116 colon it was -20.2% (active) and -44.9% (active); in the test with KM12 colon it was -11.4% (active) and -25.6% (active).
For `COc1ccc(N/C=C/C2=[N+](C)c3ccccc3C2(C)C)c(OC)c1`, the growth in the test on SR leukemia was 101% (inactive); in the test with OVCAR-8 ovarian, 93.6% (inactive); in the test on OVCAR-5 ovarian it was 106% (inactive); in the test with OVCAR-4 ovarian, 91.7% (inactive); in the test with SK-OV-3 ovarian, 90.7% (inactive); with IGROV1 ovarian, 106% (inactive). For the same compound, the growth in the test on OVCAR-3 ovarian is 93.6% (inactive); with NCI/ADR-RES ovarian, 92.8% (inactive); with T-47D breast it was 89.5% (inactive); in the test on BT-549 breast, 89.3% (inactive); with MDA-MB-435 melanoma, 95% (inactive); in the test with SW-620 colon, 92.7% (inactive). Also, the results for the growth in the test on MCF7 breast and in the test on HCT-116 colon were 87.7% (inactive) and 88.8% (inactive), respectively.
